Where “and” joins values, the source holds several entries; their conditions need not be identical. Equal values may be shown once. A structure can be active in one record and inactive in another. Calls of active or inactive are those of the source. A call without a number means that no potency is given here. Unless noted, calls come from the whole dose curve; as a rule, active = well fitted curve in the direction sought with a large enough effect in the repeat runs; inconclusive = weak or mixed curves; inactive = no such curve, though single readings can be large; an effect the other way counts as inactive or inconclusive.
Columns and labels:
[1] = qHTS assay for small molecules that induce genotoxicity in human embryonic kidney cells expressing luciferase-tagged ATAD5 (AID 651632); note: nearly all actives have a fitted effect of over 15% in size; note: potency is the fitted concentration of half-maximal effect
Procedure, shortened: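 Quantitative HTS in HEK293T expressing luciferase-tagged ATAD5, whose levels rise upon DNA damage. Exposure ran 16 hr at 37C and 5% CO2, with luminescence read 30 min after Amplite addition at room temperature.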

[2] = qHTS assay for small molecule agonists of the p53 signaling pathway - cell viability (AID 651633; calls by dose curve; note: nearly all actives have a fitted effect of over 30% in size; note: potency is the fitted concentration of half-maximal effect)
Procedure, shortened: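 p53RE-bla cells were treated with compound for 16 hours at 37 C. Cytotoxicity was then measured as CellTiter-Glo luminescence after 30 min at room temperature.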

[3] = qHTS assay for small molecules that induce genotoxicity in human embryonic kidney cells expressing luciferase-tagged ATAD5 - cell viability (AID 651634; calls by dose curve; note: nearly all actives have a fitted effect of over 25% in size; note: potency is the fitted concentration of half-maximal effect)
Procedure, shortened: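 After 15.5 hr incubation with compound at 37C, 5% CO2, HEK293T ATAD5-luciferase cells received CellTiter-Fluor reagent; fluorescence intensity was quantified following 30 min at 37C.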

[4] = qHTS assay for small molecule disruptors of the mitochondrial membrane potential (AID 720635); note: potency is the fitted concentration of half-maximal effect
Procedure, shortened: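 HepG2 cells exposed to compound 1 hr at 37C, then Mito-MPS dye 30 min. Ratio read of aggregate (540/590 nm) versus monomer (490/535 nm) fluorescence.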

[5] = qHTS assay to test for compound auto fluorescence at 590 nm (red) in HepG2 cells (AID 720674)
Procedure, shortened: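 Fluorescence at 590 nm emission following 540 nm excitation was recorded from HepG2 wells one hour after compound transfer, with DMSO-only wells as vehicle and Rose Bengal sodium equivalency as the scale.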

[6] = qHTS assay to test for compound auto fluorescence at 535 nm (green) in HepG2 cells (AID 720675)
[7] = qHTS assay to test for compound auto fluorescence at 460 nm (blue) in HEK293 cells (AID 720678)
Procedure, shortened: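 Triamterene serves as the blue fluorophore standard. Compound signal at 405/460 nm is read in HEK293 wells (2,000 cells, 10% dialyzed FBS) after overnight treatment at 37C.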

[8] = qHTS assay to test for compound auto fluorescence at 590 nm (red) in HEK293 cells (AID 720679)
Procedure, shortened: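 We plated HEK293 cells in 10% dialyzed FBS medium, let them adhere for 4-5 hr, then added 23 nL compound. Overnight at 37C and 5% CO2 preceded fluorescence measurement at 540/590nm.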

[9] = qHTS assay to test for compound auto fluorescence at 535 nm (green) in HEK293 cells (AID 720680)
[10] = qHTS assay to test for compound auto fluorescence at 460 nm (blue) in HEK293 cell free culture (AID 720681); note: potency is the fitted concentration of half-maximal effect
Procedure, shortened: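 Compounds were added to cell-free DMEM with 10% FBS and fluorescence read directly. The blue channel used 405 nm excitation and 460 nm emission, with triamterene as the reference fluorophore.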

[11] = qHTS assay to test for compound auto fluorescence at 535 nm (green) in HEK293 cell free culture (AID 720682)
Procedure, shortened: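 Green-label autofluorescence (485 nm excitation, 535 nm emission) measured on compound added to cell-free culture medium (DMEM, 10% FBS). Output is expressed relative to fluorescein.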

[12] = qHTS assay to test for compound auto fluorescence at 590 nm (red) in HEK293 cell free culture (AID 720683)
Procedure, shortened: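 Cell-free wells of DMEM with 10% FBS received compound, and intrinsic fluorescence was read at excitation/emission 540/590 nm. Values expressed as equivalence to Rose Bengal sodium.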

[13] = qHTS assay to test for compound auto fluorescence at 590 nm (red) in HepG2 cell free culture (AID 720684)
Procedure, shortened: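 Auto fluorescence equivalency versus Rose Bengal sodium, red channel Ex/Em 540/590 nm; compounds in cell-free MEM/10% FBS; DMSO vehicle control.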

[14] = qHTS assay to test for compound auto fluorescence at 460 nm (blue) in HepG2 cell free culture (AID 720685); note: potency is the fitted concentration of half-maximal effect
Procedure, shortened: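 Cell-free plates of MEM plus 10% FBS received 23 nL compound or DMSO vehicle; blue-channel (405/460 nm) intensity scored against triamterene as reference fluorophore.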

[15] = qHTS assay to test for compound auto fluorescence at 535 nm (green) in HepG2 cell free culture (AID 720686)
[16] = qHTS assay to test for compound auto fluorescence at 460 nm (blue) in HepG2 cells (AID 720687)
Procedure, shortened: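 HepG2 cells in MEM with 10% FBS, attached overnight at 37 C, were exposed to compound or DMSO for 1 hr at 37 C, 5% CO2. Blue fluorescence was read at 405/460 nm, with triamterene as reference fluorophore.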

[17] = qHTS assay for small molecule disruptors of the mitochondrial membrane potential - cell viability (AID 720634; calls by dose curve; note: nearly all actives have a fitted effect of over 20% in size; note: potency is the fitted concentration of half-maximal effect)
Procedure, shortened: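 ATP-based luminescent viability readout (CellTiter-Glo, 30 min, room temperature) in HepG2 cells multiplexed with the m-MPI membrane potential dye; compound exposure lasted 1 hr at 37 C.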

[18] = target: Glucocorticoid receptor (Homo sapiens) (UniProt P04150); test: qHTS assay to identify small molecule agonists of the glucocorticoid receptor (GR) signaling pathway (AID 720691; active = well fitted activation curve with a large enough effect in the signal ratio in the repeat runs, not every such curve was filed as active; inconclusive = weak or mixed curves, or effect the other way; inactive = no such curve, though single readings can be large or run the other way; the % refers to the signal ratio; note: potency is the fitted concentration of half-maximal effect); details: GR-bla HeLa, beta-lactamase reporter ratio, 18 h; activation: at 62.4 µM (top of the series)
Glucocorticoid receptor (Homo sapiens), sequence (P04150 whole entry, looked up): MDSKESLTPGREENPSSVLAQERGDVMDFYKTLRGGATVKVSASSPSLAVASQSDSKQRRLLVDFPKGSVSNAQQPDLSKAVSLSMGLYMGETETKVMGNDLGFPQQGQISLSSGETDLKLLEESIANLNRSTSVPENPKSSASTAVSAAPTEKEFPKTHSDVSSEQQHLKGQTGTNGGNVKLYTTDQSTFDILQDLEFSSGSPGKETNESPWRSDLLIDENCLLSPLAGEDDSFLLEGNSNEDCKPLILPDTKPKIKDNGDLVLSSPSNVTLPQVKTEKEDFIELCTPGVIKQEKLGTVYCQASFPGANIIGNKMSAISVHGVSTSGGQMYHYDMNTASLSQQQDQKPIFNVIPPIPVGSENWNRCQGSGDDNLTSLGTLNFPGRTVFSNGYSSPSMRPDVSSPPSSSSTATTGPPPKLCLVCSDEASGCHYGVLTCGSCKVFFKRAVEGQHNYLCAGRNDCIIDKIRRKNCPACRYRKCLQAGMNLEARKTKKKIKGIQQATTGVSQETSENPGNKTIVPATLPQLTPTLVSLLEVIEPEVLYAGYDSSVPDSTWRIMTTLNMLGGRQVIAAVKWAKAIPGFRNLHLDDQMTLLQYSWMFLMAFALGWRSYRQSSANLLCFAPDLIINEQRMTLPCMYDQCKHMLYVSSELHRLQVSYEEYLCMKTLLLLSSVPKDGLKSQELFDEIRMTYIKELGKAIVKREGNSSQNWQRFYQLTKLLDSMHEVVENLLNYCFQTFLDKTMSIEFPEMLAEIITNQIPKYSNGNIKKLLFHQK
Procedure, shortened: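 Cells: GR-bla HeLa, endogenous GR with stably integrated GRE-beta-lactamase reporter. Treatment 18 h, 37 C, compounds delivered in DMSO. Detection via LiveBLAzer B/G FRET substrate, 2 h RT, fluorescence intensity.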

[19] = target: Glucocorticoid receptor (Homo sapiens) (UniProt P04150); test: qHTS assay to identify small molecule antagonists of the glucocorticoid receptor (GR) signaling pathway (AID 720692; active = well fitted inhibition curve with a large enough effect in the signal ratio in the repeat runs, not every such curve was filed as active; inconclusive = weak or mixed curves, or effect the other way; inactive = no such curve, though single readings can be large or run the other way; the % refers to the signal ratio; note: potency is the fitted concentration of half-maximal effect)
Procedure, shortened: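 Quantitative HTS in antagonist format: HeLa cells expressing endogenous GR and a stably integrated GRE-bla reporter, stimulated with 5 nM dexamethasone (final) alongside test compounds for 18 h.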
Tags give direction and shape of the fitted curve or compound fluorescence and quenching.

Row | Structure (SMILES) | Potency [1] | Potency [2] | Potency [3] | Potency [4] | Potency [5] | Potency [6] | Potency [7] | Potency [8] | outcome [9] | Potency [10] | outcome [11] | Potency [12] | Potency [13] | Potency [14] | Potency [15] | Potency [16] | Potency [17] | Potency [18] | Potency [19]
1 | C=C(C)C(=O)OCC(O)COc1ccc(C(C)(C)c2ccc(OCC(O)COC(=O)C(=C)C)cc2)cc1 (centres undefined) | inactive | 54.5 µM (active) | 21.7 µM (active) | 5.45 µM (active) | inactive | inactive | inactive | inactive | inactive | inactive | inactive | inactive | inactive | inactive | inactive | inactive |  |  | 
2 | O=c1cc(-c2ccc(O)cc2)oc2cc(O)cc(O)c12 | 5.52 µM (active) and 4.86 µM (active) | inactive and 54.5 µM (active) |  | 1.75 µM (active) and 1.37 µM (active) | inactive | inactive | inactive | inactive | inactive | inactive | inactive | inactive | inactive | inactive | inactive | inactive | 4.92 µM (active) | inactive | 27.9 µM (active) and 27.5 µM (active)
3 | O=C(OC[C@H]1O[C@@H](OC(=O)c2cc(O)c(O)c(OC(=O)c3cc(O)c(O)c(O)c3)c2)[C@H](OC(=O)c2cc(O)c(O)c(OC(=O)c3cc(O)c(O)c(O)c3)c2)[C@@H](OC(=O)c2cc(O)c(O)c(OC(=O)c3cc(O)c(O)c(O)c3)c2)[C@@H]1OC(=O)c1cc(O)c(O)c(OC(=O)c2cc(O)c(O)c(O)c2)c1)c1cc(O)c(O)c(OC(=O)c2cc(O)c(O)c(O)c2)c1 | inactive | 5.96 µM (active) and inactive |  | 2.37 µM (active) | inactive | inactive | inactive | inactive | inactive | inactive | inactive | inactive | inactive | inactive | inactive | inactive | 10.6 µM (active) and inactive |  | inactive
4 | OCc1c[nH]c2ccccc12 | inactive | inactive | inactive | 24.3 µM (active) | inactive | inactive | inactive | inactive | inactive | inactive | inactive | inactive | inactive | inactive | inactive | inactive |  |  | 
5 | Fc1ccc([C@@H]2CCNC[C@H]2COc2ccc3c(c2)OCO3)cc1 | inactive | 33.5 µM (active) |  |  | inactive | inactive | inactive |  | inactive | inactive | inactive | inactive | inactive | inactive | inactive | inactive | inactive |  | 
6 | CC(C)(C)C(=O)OCOC(=O)C1N2C(=O)CC2S(=O)(=O)C1(C)C (centres undefined) | inactive | inactive | inactive |  | inactive | inactive |  | inactive | inactive | inactive | inactive | inactive | inactive | inactive |  | inactive |  |  | 
7 | C[C@H](CCC(=O)O)[C@H]1CC[C@H]2[C@@H]3CC[C@@H]4C[C@H](O)CC[C@]4(C)[C@H]3CC[C@]12C | inactive | 27.2 µM (active) and 27.3 µM (active) | inactive | 60.9 µM (active) | inactive | inactive | inactive | inactive | inactive | inactive | inactive | inactive | inactive | inactive |  | inactive |  | inactive | 19.4 µM (active) and 43.6 µM (active)
8 | CC(C)c1ccc2c(c1)CC[C@H]1[C@](C)(CN)CCC[C@]21C | inactive | 27.3 µM (active) | 38.6 µM (active) |  | inactive | inactive | inactive | inactive | inactive | inactive | inactive | inactive | inactive | inactive |  | inactive |  |  | 
9 | CN(C)c1ccc(C2(c3ccc(N(C)C)cc3)OC(=O)c3cc(N(C)C)ccc32)cc1 | inactive | inactive | inactive | 21.6 µM (active) | inactive | inactive | inactive | inactive | inactive | inactive | inactive | inactive | inactive | inactive | inactive | inactive |  | 4.35 µM [inconclusive] (active) | 
10 | CC[C@@]1(O)C(=O)OCc2c1cc1n(c2=O)Cc2cc3c(CN(C)C)c(O)ccc3nc2-1 | inactive | 8.41 µM (active) |  |  | inactive | inactive |  | inactive | inactive | 14.1 µM (active) | inactive | inactive | inactive | 14.1 µM [fluorescent] (active) | inactive |  | inactive |  | 
11 | CC(C)(C)CC(C)(C)c1ccc(OCCOCC[N+](C)(C)Cc2ccccc2)cc1 | inactive | 29.8 µM (active) and 61.1 µM (active) | 29.8 µM (active) and 68.5 µM (active) | 11.9 µM (active) and 21.7 µM (active) | inactive | inactive |  | inactive | inactive | inactive | inactive | inactive | inactive | inactive | inactive | inactive |  |  | 
12 | Oc1ccc2cc(SSc3ccc4cc(O)ccc4c3)ccc2c1 | inactive | inactive |  | 38.6 µM (active) and 24.3 µM (active) | inactive | inactive |  | inactive | inactive | inactive | inactive | inactive | inactive | inactive |  | inactive | inactive |  | 
13 | Cc1c(C)c2c(c(C)c1OC(=O)CCC(=O)O)CC[C@@](C)(CCC[C@H](C)CCC[C@H](C)CCCC(C)C)O2 | inactive | inactive |  |  | inactive | inactive | inactive | inactive | inactive | inactive | inactive | inactive | inactive | inactive | inactive | inactive | inactive |  | 
14 | CC(C)(C)c1ccc(C(=O)O)cc1 | inactive | inactive | inactive |  | inactive | inactive |  | inactive | inactive | inactive | inactive | inactive | inactive | inactive | inactive | inactive |  |  | inactive

From PubChem BioAssay (Tox21)
